Bioassay records (PubChem BioAssay)
uPA generation: cell surface uPA generation inhibition. 330,000 tested, 0.31% active. AID 540303. Potency, µM (series often up to 38.3 µM), for the others: at the top dose activity change, negative = inhibition, most hits filed as inhibitors. cell surface uPA generation assay, qHTS; active = well fitted inhibition curve with a large enough effect; inconclusive = small, poorly fitted or top-dose-only effect; inactive = no such curve, though single readings can be large or run the other way; tested in mouse RAW 264.7 cells; note: potency is the fitted concentration of half-maximal effect; % is set by controls: 0 for no effect and ±100 for the full control effect; nearly all actives have a fitted effect of over 55% in size
TCR act: T cell receptor activation | primary human leukocytes, anti-CD3, IL-2 HTRF, 48 h | Potency, µM (highest dose often 9.22 µM), without a hit: top-dose activation of IL-2 secretion, usual class: activators | 330,000 tested, under 10 active | AID 504894; note: % of control where 0% means no effect
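48 hr co-incubation of compounds, a-CD3 beads and primary human leukocytes; IL-2 quantified homogeneously by HTRF with anti-IL-2 K and d2 conjugates.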
p53 reactivation: restores transcriptional activity of mutant p53; Potency, µM (titrated, usually from 92.2 µM), inactives show at the top dose activity change, positive = activation, actives largely listed as activators; 320,000 tested, 0.063% active; AID 504706; H1299 p53-A138V BP100-luciferase reporter, luminescence, 24 h; note: potency is the fitted concentration of half-maximal effect; % of control where 0% means no effect; nearly all actives have a fitted effect of over 45% in size
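p53-null H1299 cells stably carrying temperature-sensitive p53-A138V and a BP100-luciferase reporter were pinned with compounds (4-point, 1:5 series) and held 24 hrs at 37 deg C. Luminescence was read 10 min after detection reagent.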
BRCA1 expr act: BRCA1 expression activation. MCF7-BRCA1-FFLuc reporter, luminescence, 48 h; response scale: scaled: vehicle 0%, 10 µM genistein 100%. Potency, µM (series often up to 46.1 µM), for the others: at the top dose activation, hits mostly activators. 380,000 tested, 1.1% active; note: potency is the fitted concentration of half-maximal effect; nearly all actives have a fitted effect of over 80% in size
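48 h compound treatment of MCF7-BRCA1-FFLuc cells (phenol-red free MEM, 37 °C), then 15 min with luciferase substrate and luminescence imaging.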
IL2 activator: IL-2 activation | IL-2 activation reporter assay, cell-based qHTS; stimulated with anti-CD3/CD4/CD28 beads; in transgenic mouse T cells | activation, % (series mostly up to about 46 µM) | 360,000 tested, 0.065% active; in the data active = activation above about 50%; inconclusive = mostly about 30% to 49%; note: 0% is about no effect
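Quantitative HTS in unstimulated transgenic mouse T cells, with memory T cells as non-tolerant control and PMA/ionomycin as tolerance-bypass control. Compound pretreatment lasted 60 minutes before 18 h bead stimulation; EGFP/DsRed fluorescence read.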
* hit, by the source's call; ? = inconclusive; nt = no result given; [ ] = remark or other dose. Hits are enriched below; roughly 1.4% of the tested compounds scored in any of these assays. Unless noted, calls come from the whole dose curve; as a rule, active = well fitted curve in the direction sought with a large enough effect; inconclusive = small, poorly fitted or top-dose-only effect, or another doubt; inactive = no such curve, though single readings can be large; an effect the other way counts as inactive or inconclusive.

SMILES	uPA generation	TCR act	p53 reactivation	BRCA1 expr act	IL2 activator
O=S(=O)(c1ccc(F)cc1)N1CCN(c2nc(-c3cccc(Br)c3)nc3ccccc23)CC1	nt	nt	nt	3.1%	nt
Cn1cnnc1Sc1ccc(/C=C/C(=O)c2ccc(O)cc2)cc1[N+](=O)[O-]	8.91µM*	11.1%	-4.5%	-87.2%	-5.1
CC(C)CCOCc1nc2sc3c(c2c(=O)[nH]1)CCC(C)C3 (centres undefined)	14.3%	-0.4%	9.2%	12.6µM*	1.1
O=C(NCCc1csc(-c2ccc(C(F)(F)F)cc2)n1)c1ccc(F)c(F)c1	nt	nt	nt	-65.0%	nt
Cc1occc1C(=O)NN=C1C2CC3CC(C2)CC1C3	3.3%	-1.1%[46.1 µM]	12.6µM*	?	3.7
CC(=O)N1CCCC1c1nc2ccccc2n1Cc1c(F)cccc1Cl (centres undefined)	nt	nt	nt	3.8%	nt
COc1cccc(CN2CCCC(C(=O)Nc3ccc(-c4cscn4)cc3)C2)c1 (centres undefined)	7.08µM*	1.8%	-9.4%	1.0%	-1.9
CC(C)COc1ccc(C(=O)Nc2ccc(SC(F)F)cc2)cc1	-10.7%	0.1%[46.1 µM]	?	8.91µM*	3.1
CONC(=O)C1CCN(C(=O)OCc2ccccc2)CC1	-0.1%	18.0%	11.3%	14.1µM*	0.2
S=C(Nc1ccccc1)Nc1nc2ccccc2n1CCOc1ccc(Br)cc1	3.9%	0.4%[46.1 µM]	22.4µM*	-13.3%	-2.2
Cc1cccc(-c2nnc(NC(=O)c3ccco3)s2)c1	-2.9%	-14.6%	?	?	-1.8
COc1cc2c(NC3CCN(C(C)C)CC3)nc(N3CCCN(C)CC3)nc2cc1OCCCN(C)C	nt	nt	nt	-10.8%	nt
c1ccc(Oc2cc(-c3ccccc3)ncn2)cc1	-3.7%	-2.1%	4.4%	11.2µM*	0.0
Cc1csc(NC(=O)Nc2cccc(Cl)c2)n1	-1.2%	-8.2%[46.1 µM]	28.2µM*	?	1.0
Oc1ccccc1-c1nnc(COc2ccc(Cl)cc2Cl)o1	?	-2.8%	?	12.6µM*	1.5
COc1cccc(-c2nnc(NC(C)=O)o2)c1	3.4%	1.4%	4.1%	2.8%	-3.2
O=C(c1ccc(C(=O)N2CCCc3ccccc32)s1)N1CCCc2ccccc21	nt	2.3%	2.9%	-29.8%	1.8
C=Cc1ccc(Cn2c(=O)n(-c3ccc(C)cc3)c(=O)c3c2c2cc(OC)ccc2n3C)cc1	nt	nt	nt	-3.3%	nt
COc1ccc(-c2nc(CN3CCN(Cc4ccccc4)CC3)c(C)o2)cc1	-7.9%	-2.2%	?	-10.0%	0.4
COc1ccc(C(=O)NC2(C(F)(F)F)C(=O)NC(C)=C2C#N)cc1 (centres undefined)	nt	nt	nt	8.4%	nt
O=C(NCc1ccccc1)C(=O)Nc1nccs1	-4.9%	7.4%	1.2%	-22.3%	3.8
CCn1c(CNC(=O)c2ccc(OC)cc2)nnc1SCC(=O)Nc1ccc(C)cc1	nt	nt	nt	-15.7%	nt
Cc1cc2ncc(-c3cccc(Cl)c3)cn2n1	-2.5%	0.0%	6.0%	0.0%	0.2
Cc1cc(C)c2nc(N3CCCC(C(=O)NCCN4CCOCC4)C3)sc2c1 (centres undefined)	2.4%	10.4%	?	2.82µM*	-2.8
CCC(=O)c1ccc(OCC(O)Cn2nc(C)cc2C)cc1 (centres undefined)	-69.9%	4.1%	0.9%	0.1%	-0.1
SMILES	uPA generation	TCR act	p53 reactivation	BRCA1 expr act	IL2 activator
CC1CC(C)CN(C(=O)/C=C/c2ccc([N+](=O)[O-])s2)C1 (centres undefined)	3.55µM*	6.8%	-7.6%	-78.8%	1.6
CC(=O)Nc1ccccc1OCc1nnc(-c2ccccc2Cl)o1	-3.6%	nt	?	14.7%	-0.2
COc1ccc(-c2noc(CN(C(=O)COc3cc(C)c(Br)c(C)c3)C(C)C)n2)cc1	nt	nt	nt	-22.3%	nt
CCc1ccc(N=c2c([N+](=O)[O-])nn(-c3ccc4c(c3)OCCO4)n2O)cc1	0.6%	3.1%	?	3.98µM*	-3.1
CCOc1ccc(S(=O)(=O)N2Cc3ccccc3CC2C(=O)Nc2ccc(NC(C)=O)cc2)cc1 (centres undefined)	nt	nt	nt	0.0%	nt
CCN(CC)C(=O)c1sc(NC(=O)c2ccc3c(c2)OCO3)c(C(N)=O)c1C	-3.2%	1.0%	-14.4%	11.2µM*	-0.7
CCOc1c(O)ccc(/C=C2\SC(=S)NC2=O)c1[N+](=O)[O-]	-3.2%	1.6%	8.0%	11.2µM*	-0.4
O=[N+]([O-])c1ccc(-c2nc(-c3ccncc3)no2)cc1	-3.5%	2.9%	24.6%	2.51µM*	-0.9
